According to PubChem BioAssay (EPA / NIEHS):
Several values for one entry are separate records, joined by “and”; a condition that tells them apart may be missing. Identical values can stand only once. Inconclusive results are not listed. Where a structure was tested more than once in an assay, its records may differ in their call. Activity calls are given as the source filed them. The calls were made as follows, unless noted: active = hit-call score of the fitted dose curve at least 0.9, where 1 is the maximum; inconclusive = response in the unintended direction; inactive = score below 0.9.

Experiments:
[1] = tested on: turtle Estrogen Receptor (ERa), gene 101933533; experiment: ATG_trERa_XSP2: Attagene TRANS-FACTORIAL Multi-Species (XSP2) HepG2 Assay for turtle Estrogen Receptor (ERa) (AID 2283812);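 also: human HepG2 liver cells transiently expressing turtle ERa-Gal4 chimeric receptor; actives raise reporter signal above DMSO so AC50 reflects agonist activity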
Summary of the method: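 HepG2 cells transiently transfected with GAL4-UAS reporter units expressing turtle ERa-Gal4 chimera. Reporter mRNA measured after 24 h dosing by RT-PCR, fluorescent labelling and capillary electrophoresis; gain of signal fitted versus DMSO.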

[2] = target: Estrogen receptor beta (Homo sapiens) (UniProt Q92731); experiment: ATG_hERb_XSP2: Attagene TRANS-FACTORIAL Multi-Species (XSP2) HepG2 Assay for human Estrogen Receptor (ERb) (AID 2283813);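 also: actives raise reporter mRNA above DMSO so AC50 reflects agonist induction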
Sequence of Estrogen receptor beta (Homo sapiens) (Q92731 whole entry, looked up, the tested form may be a part): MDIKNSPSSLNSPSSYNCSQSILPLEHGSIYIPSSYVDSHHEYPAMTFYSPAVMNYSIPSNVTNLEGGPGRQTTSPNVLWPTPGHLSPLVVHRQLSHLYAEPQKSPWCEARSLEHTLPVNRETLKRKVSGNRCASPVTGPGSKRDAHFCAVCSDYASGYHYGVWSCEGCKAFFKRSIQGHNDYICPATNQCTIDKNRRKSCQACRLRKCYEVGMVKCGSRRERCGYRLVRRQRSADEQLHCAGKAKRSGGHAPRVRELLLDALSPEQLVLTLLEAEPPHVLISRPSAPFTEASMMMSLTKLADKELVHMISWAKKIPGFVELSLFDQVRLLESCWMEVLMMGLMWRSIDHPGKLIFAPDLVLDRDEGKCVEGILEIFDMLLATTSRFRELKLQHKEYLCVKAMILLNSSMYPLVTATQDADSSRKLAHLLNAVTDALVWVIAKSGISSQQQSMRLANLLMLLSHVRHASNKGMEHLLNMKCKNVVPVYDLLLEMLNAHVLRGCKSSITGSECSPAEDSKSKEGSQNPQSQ
Summary of the method: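 HepG2 cells transiently transfected with GAL4-UAS reporter units and chimeric human ERb-Gal4, 24 h exposure. Reporter mRNA quantified by RT-PCR with FAM labelling, HpaI digestion and capillary electrophoresis; gain of signal versus DMSO.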

[3] = target: GAL4 Transcription Factor (Internal Marker), GAL4 (gene 855828) (UniProt P04386); experiment: ATG_GAL4_XSP2: Attagene TRANS-FACTORIAL Multi-Species (XSP2) HepG2 Assay for GAL4 Transcription Factor (Internal Marker) (AID 2283814);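 also: GAL4 reporter mRNA background control in MRTU transfected cells not a receptor target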
Sequence of GAL4 Transcription Factor (Internal Marker), GAL4 (gene 855828) (P04386 whole entry, looked up, the tested form may be a part): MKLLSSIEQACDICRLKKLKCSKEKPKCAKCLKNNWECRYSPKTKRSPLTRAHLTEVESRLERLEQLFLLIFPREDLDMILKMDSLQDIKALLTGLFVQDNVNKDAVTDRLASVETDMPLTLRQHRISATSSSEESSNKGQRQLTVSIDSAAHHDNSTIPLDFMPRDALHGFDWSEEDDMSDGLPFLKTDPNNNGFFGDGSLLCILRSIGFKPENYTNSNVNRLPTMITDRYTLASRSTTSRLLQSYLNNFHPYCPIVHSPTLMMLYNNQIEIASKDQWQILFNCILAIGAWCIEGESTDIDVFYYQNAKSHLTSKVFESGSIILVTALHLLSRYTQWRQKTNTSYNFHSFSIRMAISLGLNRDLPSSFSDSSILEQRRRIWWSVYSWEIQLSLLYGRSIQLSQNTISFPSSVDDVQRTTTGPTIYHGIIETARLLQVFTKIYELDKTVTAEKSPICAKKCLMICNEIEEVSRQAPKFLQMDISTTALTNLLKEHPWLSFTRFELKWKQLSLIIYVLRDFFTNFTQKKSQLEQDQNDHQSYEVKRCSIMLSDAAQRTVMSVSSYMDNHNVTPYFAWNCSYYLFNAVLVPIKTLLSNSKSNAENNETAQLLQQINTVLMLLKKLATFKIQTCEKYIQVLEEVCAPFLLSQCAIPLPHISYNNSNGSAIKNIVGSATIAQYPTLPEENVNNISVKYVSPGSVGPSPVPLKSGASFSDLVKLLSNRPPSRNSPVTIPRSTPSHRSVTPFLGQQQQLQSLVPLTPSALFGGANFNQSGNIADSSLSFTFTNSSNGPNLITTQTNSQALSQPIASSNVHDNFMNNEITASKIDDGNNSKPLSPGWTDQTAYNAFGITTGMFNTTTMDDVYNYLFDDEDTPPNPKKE
Summary of the method: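 HepG2 cells transiently transfected with GAL4-UAS reporter units, stimulated with 3 nM 6-alpha-fluorotestosterone plus 1.5 nM norgestrel, dosed 24 h. Reporter mRNA by RT-PCR/capillary electrophoresis; gain-of-signal fit versus DMSO, background control.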

[4] = target: zebrafish Estrogen Receptor (ER1), esr1 (gene 259252) (UniProt P57717); experiment: ATG_zfER1_XSP2: Attagene TRANS-FACTORIAL Multi-Species (XSP2) HepG2 Assay for zebrafish Estrogen Receptor (ER1) (AID 2283816)
Sequence of zebrafish Estrogen Receptor (ER1), esr1 (gene 259252) (P57717 whole entry, looked up, the tested form may be a part): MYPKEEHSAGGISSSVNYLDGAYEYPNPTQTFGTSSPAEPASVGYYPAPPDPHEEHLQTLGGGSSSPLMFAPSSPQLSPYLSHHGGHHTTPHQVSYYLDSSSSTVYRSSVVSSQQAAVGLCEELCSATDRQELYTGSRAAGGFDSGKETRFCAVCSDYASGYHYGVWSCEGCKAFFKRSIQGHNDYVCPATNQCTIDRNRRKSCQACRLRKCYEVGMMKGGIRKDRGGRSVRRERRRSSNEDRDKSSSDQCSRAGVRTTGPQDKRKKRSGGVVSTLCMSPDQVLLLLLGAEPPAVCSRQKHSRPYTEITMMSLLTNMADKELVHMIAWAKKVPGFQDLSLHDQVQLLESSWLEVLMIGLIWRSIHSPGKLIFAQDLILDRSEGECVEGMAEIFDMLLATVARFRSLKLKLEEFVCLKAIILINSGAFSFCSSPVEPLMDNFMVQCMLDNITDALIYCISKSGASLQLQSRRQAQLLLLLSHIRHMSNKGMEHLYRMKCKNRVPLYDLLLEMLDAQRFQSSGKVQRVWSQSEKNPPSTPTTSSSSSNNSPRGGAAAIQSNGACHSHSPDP
Summary of the method: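 HepG2 cells transiently transfected with a GAL4-UAS reporter and a chimeric zebrafish ER1-Gal4 construct, dosed 24 h. Reporter mRNA quantified by RT-PCR, labelling, HpaI digestion and capillary electrophoresis, relative to DMSO.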

[5] = target: chicken Estrogen Receptor (ERa), ESR1 (gene 396099) (UniProt P06212); experiment: ATG_chERa_XSP2: Attagene TRANS-FACTORIAL Multi-Species (XSP2) HepG2 Assay for chicken Estrogen Receptor (ERa) (AID 2283817);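 also: actives raise reporter signal above DMSO so AC50 reflects ER activation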
Sequence of chicken Estrogen Receptor (ERa), ESR1 (gene 396099) (P06212 whole entry, looked up, the tested form may be a part): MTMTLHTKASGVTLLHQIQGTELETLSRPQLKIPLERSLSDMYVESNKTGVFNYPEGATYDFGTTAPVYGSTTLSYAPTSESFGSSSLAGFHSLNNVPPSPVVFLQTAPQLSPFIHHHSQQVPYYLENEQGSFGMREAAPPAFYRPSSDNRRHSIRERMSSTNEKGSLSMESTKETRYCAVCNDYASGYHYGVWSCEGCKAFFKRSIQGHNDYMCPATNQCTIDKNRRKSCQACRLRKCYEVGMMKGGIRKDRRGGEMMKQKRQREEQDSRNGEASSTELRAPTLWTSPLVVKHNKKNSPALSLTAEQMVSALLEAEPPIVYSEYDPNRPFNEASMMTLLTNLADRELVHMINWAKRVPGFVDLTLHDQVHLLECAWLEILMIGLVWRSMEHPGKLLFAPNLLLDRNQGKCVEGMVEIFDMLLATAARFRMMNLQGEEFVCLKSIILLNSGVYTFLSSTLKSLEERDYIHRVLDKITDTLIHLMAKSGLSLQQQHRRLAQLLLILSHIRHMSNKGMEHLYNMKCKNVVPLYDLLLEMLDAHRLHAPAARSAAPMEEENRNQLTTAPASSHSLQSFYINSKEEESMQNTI
Summary of the method: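 Transiently transfected HepG2 cells expressing chimeric chicken ERa-GAL4 reporter units, dosed 24 h with 3 nM 6-alpha-fluorotestosterone and 1.5 nM norgestrel present. Reporter mRNA measured by RT-PCR and capillary electrophoresis; gain-of-signal fitted relative to DMSO.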

[6] = tested on: zebrafish Estrogen Receptor (ER2a), gene 317734; experiment: ATG_zfER2a_XSP2: Attagene TRANS-FACTORIAL Multi-Species (XSP2) HepG2 Assay for zebrafish Estrogen Receptor (ER2a) (AID 2283818);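 also: hits raise reporter mRNA so AC50 reflects activation of zebrafish ER2a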
Summary of the method: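 HepG2 cells transiently transfected with GAL4-UAS reporter units and chimeric zebrafish ER2a-Gal4, exposed 24 h; medium contains 3 nM 6-alpha-fluorotestosterone and 1.5 nM norgestrel. Reporter mRNA quantified by RT-PCR, HpaI digestion, capillary electrophoresis; gain versus DMSO.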

[7] = tested on: frog Estrogen Receptor (ER), gene 398734; experiment: ATG_frER1_XSP2: Attagene TRANS-FACTORIAL Multi-Species (XSP2) HepG2 Assay for frog Estrogen Receptor (ER) (AID 2283821);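 also: hits raise reporter mRNA above DMSO baseline so potency means agonist or activator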
Summary of the method: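 HepG2 cells transiently transfected with GAL4-UAS reporter units expressing a chimeric frog ER-Gal4 protein; 24 h exposure. Reporter mRNA quantified by RT-PCR, fluorescent labelling and capillary electrophoresis; gain of signal fitted against DMSO baseline.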

[8] = tested on: zebrafish Estrogen Receptor (ER2b), gene 317733; experiment: ATG_zfER2b_XSP2: Attagene TRANS-FACTORIAL Multi-Species (XSP2) HepG2 Assay for zebrafish Estrogen Receptor (ER2b) (AID 2283823);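 also: fitted upward as reporter gain over DMSO so potency reflects activation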
Summary of the method: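 Reporter transcripts quantified by RT-PCR, fluorescent labelling and capillary electrophoresis after 24 h dosing of transfected HepG2 expressing zebrafish ER2b-GAL4 fusion. Medium contained 3 nM 6-alpha-fluorotestosterone plus 1.5 nM norgestrel; DMSO baseline.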

[9] = tested on: frog Estrogen Receptor (ER2), gene 100174814; experiment: ATG_frER2_XSP2: Attagene TRANS-FACTORIAL Multi-Species (XSP2) HepG2 Assay for frog Estrogen Receptor (ER2) (AID 2283828)
Summary of the method: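 HepG2 cells transiently transfected with multiplexed GAL4-UAS reporter units expressing chimeric frog ER2–Gal4 protein; reporter mRNA measured 24 h after chemical dosing by RT-PCR, fluorescent labeling and capillary electrophoresis. Gain-of-signal fitted relative to DMSO baseline.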

[10] = target: Peroxisome proliferator-activated receptor gamma (Homo sapiens) (UniProt P37231); experiment: ATG_hPPARg_XSP2: Attagene TRANS-FACTORIAL Multi-Species (XSP2) HepG2 Assay for human Peroxisome Proliferator-activated Receptor gamma (PPARg) (AID 2283829);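 also: actives raise reporter mRNA above DMSO so AC50 reflects PPARg activation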
Sequence of Peroxisome proliferator-activated receptor gamma (Homo sapiens) (P37231 whole entry, looked up, the tested form may be a part): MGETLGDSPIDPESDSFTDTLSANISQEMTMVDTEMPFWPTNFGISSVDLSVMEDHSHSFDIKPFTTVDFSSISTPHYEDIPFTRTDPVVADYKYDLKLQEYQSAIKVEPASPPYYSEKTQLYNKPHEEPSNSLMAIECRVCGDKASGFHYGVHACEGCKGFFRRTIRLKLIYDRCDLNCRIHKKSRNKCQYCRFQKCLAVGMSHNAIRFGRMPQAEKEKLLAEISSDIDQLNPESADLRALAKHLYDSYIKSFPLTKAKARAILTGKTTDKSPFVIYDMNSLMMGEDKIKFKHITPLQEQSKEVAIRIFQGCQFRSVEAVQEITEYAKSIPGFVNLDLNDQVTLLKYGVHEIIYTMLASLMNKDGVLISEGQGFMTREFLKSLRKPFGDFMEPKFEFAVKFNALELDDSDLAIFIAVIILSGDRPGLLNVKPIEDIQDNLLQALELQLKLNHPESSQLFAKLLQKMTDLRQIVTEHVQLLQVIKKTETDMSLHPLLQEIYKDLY
Summary of the method: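 HepG2 cells transiently transfected with GAL4-UAS reporter units driven by chimeric NR-Gal4 proteins; androgen receptor stimulated with 3 nM 6-alpha-fluorotestosterone and 1.5 nM norgestrel. After 24 h, reporter mRNA quantified by RT-PCR and capillary electrophoresis versus DMSO.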

[11] = target: zebrafish Thyroid Hormone Receptor alpha (TRa), thraa (gene 30670) (UniProt Q98867); experiment: ATG_zfTRa_XSP2: Attagene TRANS-FACTORIAL Multi-Species (XSP1) HepG2 Assay for zebrafish Thyroid Hormone Receptor alpha (TRa) (AID 2283832);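 also: actives raise zebrafish TRa-Gal4 reporter transcript above DMSO baseline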
Sequence of zebrafish Thyroid Hormone Receptor alpha (TRa), thraa (gene 30670) (Q98867 whole entry, looked up, the tested form may be a part): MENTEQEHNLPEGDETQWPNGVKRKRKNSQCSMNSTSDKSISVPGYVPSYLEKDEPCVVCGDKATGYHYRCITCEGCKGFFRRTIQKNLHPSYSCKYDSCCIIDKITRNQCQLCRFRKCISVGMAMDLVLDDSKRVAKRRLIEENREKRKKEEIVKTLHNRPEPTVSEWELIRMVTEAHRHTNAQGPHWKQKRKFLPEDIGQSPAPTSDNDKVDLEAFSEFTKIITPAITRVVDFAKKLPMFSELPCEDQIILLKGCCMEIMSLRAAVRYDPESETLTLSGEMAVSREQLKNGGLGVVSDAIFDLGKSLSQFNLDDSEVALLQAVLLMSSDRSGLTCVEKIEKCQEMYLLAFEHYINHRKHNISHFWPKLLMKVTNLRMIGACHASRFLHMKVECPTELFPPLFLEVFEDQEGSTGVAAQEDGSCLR
Summary of the method: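 Transient transfection of human HepG2 with GAL4-UAS reporter units, then 24 h chemical treatment. RNA isolated, reverse-transcribed, PCR-amplified, FAM-labelled, HpaI-digested and run on capillary electrophoresis. Gain-of-signal relative to DMSO.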

[12] = tested on: zebrafish Peroxisome Proliferator-activated Receptor gamma (PPARg), gene 557037; experiment: ATG_zfPPARg_XSP2: Attagene TRANS-FACTORIAL Multi-Species (XSP2) HepG2 Assay for zebrafish Peroxisome Proliferator-activated Receptor gamma (PPARg) (AID 2283833);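 also: actives increase reporter signal over DMSO so AC50 reflects activation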
Summary of the method: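 HepG2 cells transiently transfected with multiplexed GAL4-UAS reporter units expressing chimeric NR-Gal4 receptors, dosed 24 h. Reporter mRNA quantified by RT-PCR, fluorescent labelling, HpaI digestion and capillary electrophoresis; gain of signal fitted against DMSO.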

[13] = tested on: turtle Thyroid Hormone Receptor, alpha (TRa), gene 101949057; experiment: ATG_trTRa_XSP2: Attagene TRANS-FACTORIAL Multi-Species (XSP1) HepG2 Assay for turtle Thyroid Hormone Receptor, alpha (TRa) (AID 2283834);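 also: hits raise reporter mRNA over the DMSO baseline so AC50 marks activators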
Summary of the method: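 HepG2 cells transiently transfected with GAL4-UAS reporter units for chimeric turtle TRa-Gal4; mRNA measured 24 h after dosing by RT-PCR and capillary electrophoresis fluorescence, gain of signal fitted against DMSO.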

[14] = ATG_M_61_XSP2: Attagene TRANS-FACTORIAL Multi-Species (XSP2) HepG2 Assay for M61 Transcription Factor (Internal Marker) (AID 2283835; active = hit-call score of the fitted dose curve at least 0.9, where 1 is the maximum; inactive = score below 0.9;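 also: active means a rise in signal above the DMSO baseline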)
Summary of the method: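 HepG2 cells transiently transfected with multiple GAL4-UAS reporter units; reporter mRNA measured 24 h after dosing by RT-PCR, fluorescent labelling and capillary electrophoresis. Medium contained 3 nM 6-alpha-fluorotestosterone and 1.5 nM norgestrel; internal marker, DMSO baseline.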

[15] = target: zebrafish Thyroid Hormone Receptor beta (TRb), thrb (gene 30607) (UniProt Q9PVE4); experiment: ATG_zfTRb_XSP2: Attagene TRANS-FACTORIAL Multi-Species (XSP1) HepG2 Assay for zebrafish Thyroid Hormone Receptor beta (TRb) (AID 2283836)
Sequence of zebrafish Thyroid Hormone Receptor beta (TRb), thrb (gene 30607) (Q9PVE4 whole entry, looked up, the tested form may be a part): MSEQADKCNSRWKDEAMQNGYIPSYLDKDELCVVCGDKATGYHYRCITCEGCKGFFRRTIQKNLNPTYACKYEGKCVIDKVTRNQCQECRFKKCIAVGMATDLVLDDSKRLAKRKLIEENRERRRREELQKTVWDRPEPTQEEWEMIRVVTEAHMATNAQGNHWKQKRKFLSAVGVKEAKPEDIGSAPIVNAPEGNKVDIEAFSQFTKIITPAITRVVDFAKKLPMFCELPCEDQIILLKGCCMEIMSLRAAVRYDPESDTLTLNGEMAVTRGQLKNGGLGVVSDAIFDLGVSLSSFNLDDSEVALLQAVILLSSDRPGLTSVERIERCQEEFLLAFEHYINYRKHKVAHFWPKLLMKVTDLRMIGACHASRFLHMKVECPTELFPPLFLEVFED
Summary of the method: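 Human liver HepG2, transient MRTU transfection (NR-Gal4 chimeras, GAL4-UAS reporters); 24 h compound exposure; total RNA → oligo(dT) RT → PCR → 6-FAM label → HpaI cut → CE fluorescence. DMSO = negative control/baseline.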

[16] = ATG_XTT_Cytotoxicity_XSP2: Cytotoxicity Assessment in the Attagene TRANS-FACTORIAL Multi-Species (XSP2) HepG2 Assay (AID 2283837)
Summary of the method: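 HepG2 cells, transiently transfected with multiple reporter constructs, exposed to chemical for 24 h. Cell number assessed with XTT fluorescence read-out; loss of signal fitted relative to DMSO.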

[17] = tested on: turtle Androgen Receptor (AR), gene 101947425; experiment: ATG_trAR_XSP2: Attagene TRANS-FACTORIAL Multi-Species (XSP2) HepG2 Assay for turtle Androgen Receptor (AR) (AID 2283815);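 also: potency for gain of reporter signal meaning activation above DMSO baseline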
Summary of the method: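 HepG2 cells transiently transfected with GAL4-UAS reporter units for chimeric NR-Gal4 receptors; 24 h dosing in presence of 3 nM 6-alpha-fluorotestosterone and 1.5 nM norgestrel. Reporter mRNA by RT-PCR and capillary electrophoresis, gain of signal versus DMSO.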

[18] = tested on: chicken Androgen Receptor (AR), gene 422165; experiment: ATG_chAR_XSP2: Attagene TRANS-FACTORIAL Multi-Species (XSP2) HepG2 Assay for chicken Androgen Receptor (AR) (AID 2283819);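 also: hits raise reporter mRNA above DMSO so potency is for activation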
Summary of the method: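 HepG2 cells transiently transfected with chicken AR–GAL4 chimeric reporter constructs, stimulated with 3 nM 6-alpha-fluorotestosterone plus 1.5 nM norgestrel, dosed 24 h. Reporter mRNA quantified by RT-PCR and capillary electrophoresis; gain of signal fitted versus DMSO.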

[19] = tested on: frog Androgen Receptor (AR), gene 399456; experiment: ATG_frAR_XSP2: Attagene TRANS-FACTORIAL Multi-Species (XSP2) HepG2 Assay for frog Androgen Receptor (AR) (AID 2283824);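 also: actives raise reporter signal above DMSO so AC50 reflects agonist-like induction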
Summary of the method: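 HepG2 cells transiently transfected with GAL4-UAS reporter units and frog (Xenopus laevis) AR-Gal4 chimera; reporter mRNA measured 24 h after dosing by RT-PCR and capillary electrophoresis. Gain of signal fitted relative to DMSO baseline.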

[20] = tested on: zebrafish Androgen Receptor (AR), gene 100005148; experiment: ATG_zfAR_XSP2: Attagene TRANS-FACTORIAL Multi-Species (XSP2) HepG2 Assay for zebrafish Androgen Receptor (AR) (AID 2283825);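 also: hits raise reporter mRNA above DMSO so AC50 reflects agonist-type gain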
Summary of the method: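 Zebrafish AR–GAL4 chimera transiently expressed with GAL4-UAS reporter in HepG2 cells, co-stimulated with 3 nM 6-alpha-fluorotestosterone and 1.5 nM norgestrel; 24 h dosing, reporter mRNA read by RT-PCR/capillary electrophoresis versus DMSO.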

Measured: AC50

CC(C)C1CCC(Cc2ccc(Cl)cc2)C1(O)Cn1cncn1 (centres undefined)
inactive: [1] | [2] | [3] | [4] | [5] | [6] | [7] | [9] | [11] | [12] | [13] | [14] | [15]
active: [8] 14.6 µM and 2.83 µM | [9] 14.3 µM | [10] 3.93 µM | [16] 42.8 µM

C[C@]12CCC(=O)C[C@@H]1CC[C@@H]1[C@@H]2CC[C@]2(C)[C@@H](O)CC[C@@H]12
inactive: [1] | [2] | [4] | [5] | [6] | [7] | [8] | [20] | [10] | [11] | [12] | [13] | [14] | [15]
active: [17] 0.0339 µM | [18] 0.198 µM | [19] 0.0457 µM

C[C@]12CC[C@H](O)CC1=CC[C@@H]1[C@@H]2CC[C@]2(C)C(=O)CC[C@@H]12
inactive: [3] | [10] | [11] | [12] | [13] | [14] | [15]
active: [1] 2.22 µM and 1.09 µM | [2] 1.14 µM and 962 nM | [4] 13.9 µM and 7.49 µM | [5] 2.19 µM and 1.14 µM | [6] 2.39 µM and 1.46 µM | [7] 3.14 µM and 1.55 µM | [8] 2.89 µM and 1.73 µM | [9] 3.43 µM and 2.23 µM

C[C@H]1CCCC(=O)CCC/C=C/c2cc(O)cc(O)c2C(=O)O1
active: [1] 7 nM and 1.7 nM | [2] 2.99 nM | [4] 9.96 nM | [5] 6.03 nM and 1.45 nM | [6] 24.6 nM and 6.41 nM | [7] 7.04 nM and 6.82 nM | [8] 27.1 nM and 8.37 nM | [9] 0.00566 µM
inactive: [2] | [4] | [18] | [9] | [10] | [11] | [12] | [13] | [14] | [16]

CC1(C)CCC(Cc2ccc(Cl)cc2)C1(O)Cn1cncn1 (centres undefined)
active: [1] 5.11 µM | [5] 3.58 µM | [8] 27.5 µM | [9] 26 µM
inactive: [3] | [4] | [6] | [7] | [10] | [11] | [12] | [13] | [14] | [15]

CC(=O)C=C(C)C
inactive: [1] | [4] | [5] | [6] | [18] | [7] | [8] | [20] | [10] | [11] | [12] | [13] | [14] | [15] | [16]
active: [6] 46.7 µM | [9] 183 µM

Clc1ccc(C2(Cn3cncn3)CC(Br)CO2)c(Cl)c1 (centres undefined)
active: [1] 19.8 µM | [5] 3.47 µM | [6] 37.4 µM | [7] 9.65 µM and 5.35 µM | [8] 51.4 µM and 29.2 µM | [9] 28.8 µM | [13] 26.9 µM
inactive: [1] | [2] | [3] | [4] | [5] | [6] | [9] | [10] | [11] | [12] | [13] | [14] | [15] | [16]
